# Source: PubChem (Buhrlage Lab, Dana-Farber Cancer Institute and Novartis Institutes for BioMedical Research (Cambridge, Mass))
# USP8 block: inhibitors of human USP8 deubiquitinase | Ubiquitin carboxyl-terminal hydrolase 8 (Homo sapiens), P40818 | purified USP8, Ub-rhodamine cleavage fluorescence, 30 min | inhibition, % at 20 µM | 47,000 compounds, 4.2% hits | AID 1645853, 2021
# USP28 block: inhibitors of human USP28 deubiquitinase | Ubiquitin carboxyl-terminal hydrolase 28 (Homo sapiens), Q96RU2 | purified USP28, Ub-rhodamine cleavage fluorescence, 30 min | inhibition, % at 25 µM | 47,000 compounds, 3% hits | AID 1645857, 2021
# USP17 inh: inhibitors of human USP17 deubiquitinase; inhibition, % at 50 µM; purified USP17, Ub-rhodamine cleavage fluorescence, 3 h; Ubiquitin carboxyl-terminal hydrolase 17-like protein 5 (Homo sapiens), A8MUK1; 47,000 compounds, 6.5% hits
# USP30 inh: inhibitors of human USP30 deubiquitinase | inhibition, % at 25 µM | Ubiquitin carboxyl-terminal hydrolase 30 (Homo sapiens), Q70CQ3 | 47,000 compounds, 5.3% hits | purified USP30, Ub-rhodamine cleavage fluorescence
# * = called active by the depositor; . = no result given. Sampled rows, rich in hits. Any-hit rate of the full collection: about 13%. No stated cut-off is given here; in the data, active means inhibition above about 30%; inactive means the rest.
SMILES,USP8 block,USP28 block,USP17 inh,USP30 inh
O=C(NC1CCCCCC1)c1cnn(-c2ccccc2)c1C1CC1,-3,5,-3,-6
Cc1cccc(C(=O)N2CCC(C(=O)c3ccc4c(c3)OCCO4)CC2)c1,12,30*,7,26
COc1ccccc1C1CC(=O)Nc2n[nH]c(-c3ccccc3)c21 (configuration not stated),-12,7,.,0
O=S(=O)(Nc1cccc(-c2nnc(-c3ccccc3)o2)c1)c1ccccc1,-2,-7,13,-1
Cc1ccc(Cl)cc1NC(=O)Cn1c(=O)n(CCc2ccccc2)c(=O)c2cccnc21,5,1,12,-1
Cc1ccc(-n2cc(C(=O)NCCCc3ccccc3)nn2)cc1,78*,17,28,49*
Cc1ccc(NC(=O)c2cnc(N3CCOCC3)nc2)cc1F,13,27,89*,46*
COc1ccc(OCCCC(=O)Nc2ccccc2-c2nc3ccccc3[nH]2)cc1,35*,-12,-20,-123
CCN1CCN(c2ccc(S(=O)(=O)N3CCOCC3)cc2N)CC1,8,-5,0,9
Cc1ccc(Cn2nnc(-c3ccccc3Cl)n2)cc1,20,64*,15,16
Cc1cc(Nc2ccc(C)c(F)c2)n2ncnc2n1,-9,0,-9,-17
Cc1cc2nc(C3CCN(C(=O)c4ccn[nH]4)CC3)ccn2n1,20,13,19,21
Cc1cc(C)c2sc(N(CCCn3ccnc3)C(=O)Cc3ccccc3)nc2c1,-39,40*,.,92*
COc1ccc(C(=O)N(C)CCc2noc(-c3ccc(Cl)cc3)n2)cc1,-6,-3,-5,1
COc1ccc(NS(=O)(=O)c2ccc(C)c(NC(=O)COc3ccccc3F)c2)cc1,0,0,0,0
O=C(COC(=O)C(Cc1c[nH]c2ccccc12)NC(=O)c1ccccc1Cl)c1ccc([N+](=O)[O-])cc1 (configuration not stated),-107,13,17,38*
COc1ccc(S(=O)(=O)N2CCC(Cc3ccccc3)CC2)cc1NC(C)=O,-6,14,21,35*
O=C(c1cccc(C(F)(F)F)c1)N1CC2CCCN2c2ccc(C(F)(F)F)cc21 (configuration not stated),17,6,4,-23
CC1(C)CC(=O)C2=C(C1)Nc1ccccc1N(C(=O)Cc1ccccc1)C2c1ccc(F)cc1 (configuration not stated),1,0,4,2
CCOC(=O)c1ccc(NC(=O)COc2cccc3c2CCN(CC)C3=O)cc1,-2,69*,16,14
O=C(Nc1ccccc1C(=O)N1CCCC1)c1ccc(CN2CCc3ccccc3C2)cc1,40*,10,15,21
Cn1ccc(NC(=O)C2CCN(S(=O)(=O)c3cccs3)CC2)n1,28,15,7,18
CN(C)C=Nc1c(C#N)cnn1-c1ccc([N+](=O)[O-])cc1,-10,19,17,74*
Cn1c(-c2ccccc2)c(C(=O)COc2ncnc3ccccc23)c2ccccc21,0,2,-3,-8
CNc1nc(C2CCN(C(=O)C3(c4cccc(C)c4)CCOCC3)C2)nc2c1CCN(C)C2 (configuration not stated),37*,-34,.,-89
SMILES,USP8 block,USP28 block,USP17 inh,USP30 inh
CCCN(CC(=O)Nc1ccccc1C)CC(=O)Nc1cccc2ccccc12,13,19,19,37*
CCN1CCc2nc(NC(=O)COc3c(Cl)cccc3Cl)sc2C1,23,12,37*,-3
CCCn1c(=O)c2nscc2n(CC(=O)NCc2ccccc2)c1=O,-8,-5,-10,-12
COc1ccc(S(=O)(=O)N2CCOCC2)cc1NC(=O)C1Cc2ccccc2CN1C(=O)c1ccco1 (configuration not stated),49*,-12,-1,-180
Cc1ccc(-c2cc(C(F)F)n3ncc(C(=O)Nc4ccc(Cl)cc4)c3n2)cc1,7,-4,-1,-8
O=C(Oc1ccccc1Br)c1ccc(Cl)c(S(=O)(=O)N2CCCCC2)c1,31*,-5,0,-33
CCCCn1c(CCC(=O)Nc2ccc(N3CCOCC3)cc2)nc2cc(S(=O)(=O)N3CCOCC3)ccc21,-71,12,-1,-24
COc1ccc(C(=O)Nc2ccc(N3CCCC3=O)c(C)c2)cc1OC,-18,-9,-1,-9
CCCn1cc(C(=O)N2CCC3(CC2)CC2(CO3)Nc3ccccc3-n3cccc32)c(C)n1 (configuration not stated),94*,10,67*,5
CCCCOc1ccc(C(=O)Nc2nonc2C)cc1,1,9,-1,0
CC(CCc1ccccc1)NC(=O)CSc1ncnc2nc[nH]c12 (configuration not stated),-15,.,0,.
O=c1oc(-c2cccs2)ns1,2,0,0,17
CCc1nnc(-c2cc(S(=O)(=O)Nc3ccc(C)cc3C)c[nH]2)o1,18,4,0,8
O=C(/C=C/c1cnc2ccccc2c1)NCc1ccccc1,3,17,50*,41*
Cc1cc(C)nc(NC(=O)c2ccco2)n1,15,-5,0,0
O=C(O)CC1(CC(=O)NCc2ccc(C(F)(F)F)cc2)CCCCC1,21,12,16,32*
Cc1ncc(-c2cncc(CC3CCCN(c4ncccn4)C3)n2)n1C (configuration not stated),3,3,0,16
COc1ccc(CC(=O)N2CCN(S(=O)(=O)c3cccc4nsnc34)CC2)cc1,-84,-7,-13,2
Cc1cc(Oc2ccc(F)cc2F)nc2ccccc12,4,31*,-3,-1
CCOC(=O)c1cc2c(ccn2-c2ccc(F)cc2)n1CC(=O)NC1CCCCC1,27,14,25,0
COc1ccc(NC(=O)CS(=O)c2ccccc2Cl)cc1 (configuration not stated),-8,-7,-8,-7
Cc1cc(C)cc(NC(=O)Cc2csc(NC(=O)Nc3cccc(Cl)c3)n2)c1,25,24,12,32*
Cc1ccc(S(=O)(=O)NC(=O)C2CCCCC2)cc1,-4,0,-7,-6
Cc1cc(C(=O)COC(=O)c2ccc(C(C)(C)C)cc2)c(C)n1Cc1ccc2c(c1)OCO2,34*,7,5,0
Cc1noc(C)c1CNc1ccc(Cl)cc1,39*,12,7,5
Cc1ccc(NC(=O)c2cn(CC(=O)NC3CCCC3)c3nc(C)ccc3c2=O)cc1,15,-10,1,-96
Cc1ccc(-c2cc(C(=O)Nc3ccccc3Cl)[nH]n2)c(O)c1C,33*,-4,0,29
C[C@H](NC(=O)c1ccc(Cl)cc1Cl)C(=O)NCc1ccco1,-3,-5,-6,-2
COc1ccccc1C(=O)N1CCCC(c2nnc3ccccn23)C1 (configuration not stated),1,-2,.,5
